# Reference: PubChem BioAssay AID1159580 (chemical genetic matrix, 2015)
# Among all 5,500 compounds or so, about 2,000 (36%) were called active. Not shown: some 18% with an inconclusive outcome. Some of the results follow. Values without a mark were called inactive. No stated cut-off is given here; in the data, active means normalized growth mostly below about 0.91 (no sharp cut-off); inconclusive means no clear call, values can overlap the other calls; inactive means mostly above about 0.92.
# Assay: chemical genetic growth profiling, strain panel (AID 1159580);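 further: tested at 20 µM; growth read once vehicle control cultures reached saturation at 30 °C; 1 = growth at the plate median or of vehicle wells; lower values mean less growth of the strain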
# Conditions: growth OD
smiles,measurement,setting,value
CSc1nc(NC(C)C)nc(NC(C)C)n1,normalized growth,"S. cerevisiae deletion strains, locus YJR075W, strain HOC1, active compounds read low",1.02
same,normalized growth,"S. cerevisiae deletion strains, locus YKL009W, strain mrt4, active compounds read low",1.03
same,normalized growth,"S. cerevisiae deletion strains, locus YKL068W, active compounds read low",1
same,normalized growth,"S. cerevisiae deletion strains, locus YKL085W, strain MDH1 (second series), active compounds read low",1.01
same,normalized growth,"S. cerevisiae deletion strains, locus YKL085W, strain MDH1, active compounds read low",1.01
same,normalized growth,"S. cerevisiae deletion strains, locus YKL160W, strain elf1, active compounds read low",0.979
same,normalized growth,"S. cerevisiae deletion strains, locus YKL190W, strain CNB1, active compounds read low",1.02
same,normalized growth,"S. cerevisiae deletion strains, locus YKR001C, strain vps1, active compounds read low",1.03
same,normalized growth,"S. cerevisiae deletion strains, locus YKR026C, strain gcn3, active compounds read low",0.973
same,normalized growth,"S. cerevisiae deletion strains, locus YKR091W, strain srl3, active compounds read low",0.973
same,normalized growth,"S. cerevisiae deletion strains, locus YLL001W, strain dnm1, active compounds read low",0.979
same,normalized growth,"S. cerevisiae deletion strains, locus YLL026W, active compounds read low",0.975
same,normalized growth,"S. cerevisiae deletion strains, locus YLL041C, strain sdh2, active compounds read low",0.983
same,normalized growth,"S. cerevisiae deletion strains, locus YLR027C, strain aat2, active compounds read low",0.967
same,normalized growth,"S. cerevisiae deletion strains, locus YLR039C, strain RIC1, active compounds read low",0.987
same,normalized growth,"S. cerevisiae deletion strains, locus YLR058C, strain SHM2, active compounds read low",1.01
same,normalized growth,"S. cerevisiae deletion strains, locus YLR102C, strain apc9, active compounds read low",1
same,normalized growth,"S. cerevisiae deletion strains, locus YLR113W, strain HOG1, active compounds read low",0.993
same,normalized growth,"S. cerevisiae deletion strains, locus YLR221C, strain rsa3, active compounds read low",0.971
same,normalized growth,"S. cerevisiae deletion strains, locus YLR258W, strain gsy2, active compounds read low",0.964
same,normalized growth,"S. cerevisiae deletion strains, locus YLR262C, strain YPT6 (second series), active compounds read low",0.856 (active)
same,normalized growth,"S. cerevisiae deletion strains, locus YLR262C, strain YPT6, active compounds read low",1.03
same,normalized growth,"S. cerevisiae deletion strains, locus YLR268W, strain sec22, active compounds read low",1.01
same,normalized growth,"S. cerevisiae deletion strains, locus YLR320W, strain mms22, active compounds read low",0.961
same,normalized growth,"S. cerevisiae deletion strains, locus YLR330W, strain CHS5, active compounds read low",1.01
same,normalized growth,"S. cerevisiae deletion strains, locus YLR342W, strain FKS1 (second series), active compounds read low",0.974
same,normalized growth,"S. cerevisiae deletion strains, locus YLR342W, strain FKS1, active compounds read low",0.958
same,normalized growth,"S. cerevisiae deletion strains, locus YLR357W, strain rsc2, active compounds read low",0.923
same,normalized growth,"S. cerevisiae deletion strains, locus YLR370C, strain arc18, active compounds read low",0.969
same,normalized growth,"S. cerevisiae deletion strains, locus YLR371W, strain rom2, active compounds read low",0.999
same,normalized growth,"S. cerevisiae deletion strains, locus YLR384C, strain iki3, active compounds read low",0.972
same,normalized growth,"S. cerevisiae deletion strains, locus YLR418C, strain cdc73, active compounds read low",1.04
same,normalized growth,"S. cerevisiae deletion strains, locus YML016C, strain PPZ1, active compounds read low",0.989
same,normalized growth,"S. cerevisiae deletion strains, locus YML032C, strain rad52, active compounds read low",1.03
same,normalized growth,"S. cerevisiae deletion strains, locus YML120C, strain ndi1, active compounds read low",0.966
same,normalized growth,"S. cerevisiae deletion strains, locus YML124C, strain tub3, active compounds read low",1.02
same,normalized growth,"S. cerevisiae deletion strains, locus YMR058W, strain fet3, active compounds read low",0.97
same,normalized growth,"S. cerevisiae deletion strains, locus YMR078C, strain ctf18, active compounds read low",1.02
same,normalized growth,"S. cerevisiae deletion strains, locus YMR125W, strain sto1, active compounds read low",0.958
same,normalized growth,"S. cerevisiae deletion strains, locus YMR129W, active compounds read low",0.973
same,normalized growth,"S. cerevisiae deletion strains, locus YMR205C, strain PFK2, active compounds read low",0.944
same,normalized growth,"S. cerevisiae deletion strains, locus YMR223W, strain ubp8, active compounds read low",1.01
same,normalized growth,"S. cerevisiae deletion strains, locus YMR231W, strain pep5, active compounds read low",0.973
same,normalized growth,"S. cerevisiae deletion strains, locus YMR263W, strain SAP30, active compounds read low",1.02
same,normalized growth,"S. cerevisiae deletion strains, locus YMR307W, strain GAS1, active compounds read low",1.05
same,normalized growth,"S. cerevisiae deletion strains, locus YNL067W, strain RPL9B, active compounds read low",0.999
same,normalized growth,"S. cerevisiae deletion strains, locus YNL071W, strain lat1, active compounds read low",0.978
same,normalized growth,"S. cerevisiae deletion strains, locus YNL128W, strain TEP1, active compounds read low",1.01
same,normalized growth,"S. cerevisiae deletion strains, locus YNL153C, strain GIM3, active compounds read low",1
same,normalized growth,"S. cerevisiae deletion strains, locus YNL183C, strain NPR1, active compounds read low",0.969
same,normalized growth,"S. cerevisiae deletion strains, locus YNL209W, strain ssb2, active compounds read low",0.987
same,normalized growth,"S. cerevisiae deletion strains, locus YNL233W, strain BNI4, active compounds read low",1.02
same,normalized growth,"S. cerevisiae deletion strains, locus YNL248C, strain rpa49, active compounds read low",0.979
same,normalized growth,"S. cerevisiae deletion strains, locus YNL250W, strain rad50, active compounds read low",1.01
same,normalized growth,"S. cerevisiae deletion strains, locus YNL271C, strain bni1, active compounds read low",1.01
same,normalized growth,"S. cerevisiae deletion strains, locus YNL298W, strain CLA4, active compounds read low",1
same,normalized growth,"S. cerevisiae deletion strains, locus YNL307C, strain MCK1, active compounds read low",1.01
same,normalized growth,"S. cerevisiae deletion strains, locus YNL322C, strain KRE1 (second series), active compounds read low",0.962
same,normalized growth,"S. cerevisiae deletion strains, locus YNL322C, strain KRE1, active compounds read low",1.01
same,normalized growth,"S. cerevisiae deletion strains, locus YNR049C, strain mso1, active compounds read low",0.953
same,normalized growth,"S. cerevisiae deletion strains, locus YNR052C, strain pop2, active compounds read low",1.02
same,normalized growth,"S. cerevisiae deletion strains, locus YOL006C, strain TOP1, active compounds read low",1.02
same,normalized growth,"S. cerevisiae deletion strains, locus YOL012C, strain htz1",0.96
same,normalized growth,"S. cerevisiae deletion strains, locus YOL147C, strain pex11, active compounds read low",1.02
same,normalized growth,"S. cerevisiae deletion strains, locus YOR001W, strain rrp6, active compounds read low",0.98
same,normalized growth,"S. cerevisiae deletion strains, locus YOR061W, strain CKA2, active compounds read low",1
same,normalized growth,"S. cerevisiae deletion strains, locus YOR069W, strain VPS5, active compounds read low",1.01
same,normalized growth,"S. cerevisiae deletion strains, locus YOR070C, strain gyp1, active compounds read low",0.962
same,normalized growth,"S. cerevisiae deletion strains, locus YOR080W, strain dia2, active compounds read low",0.963
same,normalized growth,"S. cerevisiae deletion strains, locus YOR083W, strain WHI5, active compounds read low",0.969
same,normalized growth,"S. cerevisiae deletion strains, locus YOR106W, strain vam3, active compounds read low",0.956
same,normalized growth,"S. cerevisiae deletion strains, locus YOR136W, strain idh2, active compounds read low",1.03
same,normalized growth,"S. cerevisiae deletion strains, locus YOR144C, strain elg1, active compounds read low",1.01
same,normalized growth,"S. cerevisiae deletion strains, locus YOR184W, strain ser1, active compounds read low",1.03
same,normalized growth,"S. cerevisiae deletion strains, locus YOR231W, strain MKK1, active compounds read low",1.03
same,normalized growth,"S. cerevisiae deletion strains, locus YOR265W, strain rbl2, active compounds read low",0.962
same,normalized growth,"S. cerevisiae deletion strains, locus YOR270C, strain vph1, active compounds read low",0.934
same,normalized growth,"S. cerevisiae deletion strains, locus YOR290C, strain snf2, active compounds read low",0.95
same,normalized growth,"S. cerevisiae deletion strains, locus YOR316C, strain cot1, active compounds read low",1.01
same,normalized growth,"S. cerevisiae deletion strains, locus YPL051W, strain arl3, active compounds read low",0.963
same,normalized growth,"S. cerevisiae deletion strains, locus YPL055C, strain LGE1, active compounds read low",1.04
same,normalized growth,"S. cerevisiae deletion strains, locus YPL078C, strain atp4, active compounds read low",0.969
same,normalized growth,"S. cerevisiae deletion strains, locus YPL106C, strain sse1, active compounds read low",0.986
same,normalized growth,"S. cerevisiae deletion strains, locus YPL240C, strain hsp82, active compounds read low",0.966
same,normalized growth,"S. cerevisiae deletion strains, locus YPL241C, strain CIN2, active compounds read low",1.01
same,normalized growth,"S. cerevisiae deletion strains, locus YPL256C, strain CLN2, active compounds read low",1.04
same,normalized growth,"S. cerevisiae deletion strains, locus YPR119W, strain clb2, active compounds read low",1.02
same,normalized growth,"S. cerevisiae deletion strains, locus YPR141C, strain kar3, active compounds read low",1.02
same,normalized growth,"S. cerevisiae deletion strains, locus YPR163C, strain tif3, active compounds read low",1.02
same,normalized growth,"S. cerevisiae deletion strains, locus YPR167C, strain met16, active compounds read low",1.01
same,normalized growth,"S. cerevisiae deletion strains, strain wtn01, active compounds read low",1.01
same,normalized growth,"S. cerevisiae strains, strain wild type, active compounds read low",1.01
